Experimental data taken from PubChem BioAssay (EPA / NIEHS).
Where “and” joins values, the source holds several entries; their conditions need not be identical. Equal entries are not always repeated. Some compounds were tested as several samples or in several runs, with calls that do not always agree. Calls of active or inactive are those of the source. How the source made its calls: active means hit-call score of the fitted dose curve at least 0.9, where 1 is the maximum; inactive means score below 0.9.

Tests used:
[1] = read-out: Plasminogen activator inhibitor-1 (PAI1), SERPINE1 (gene 5054); assay: BSK_KF3CT_PAI1: BioMAP Diversity Plus: KF3CT Assay for Plasminogen activator inhibitor-1 (PAI1) Biomarker Activity (AID 2284252); conditions: primary human keratinocytes with fibroblasts
Summary of the method: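 PAI-1 levels quantified by ELISA after 24 h compound exposure of primary human skin keratinocytes co-cultured with fibroblasts. Activity is the gain relative to DMSO; cytotoxicity tracked in parallel cultures via SRB staining.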

[2] = read-out: Monocyte Chemoattractant Protein-1 (MCP1), CCL2 (gene 6347); assay: BSK_IMphg_MCP1: BioMAP Diversity Plus: IMphg Assay for Monocyte Chemoattractant Protein-1 (MCP1) Biomarker Activity (AID 2284253); conditions: primary human endothelial cells with macrophages
Summary of the method: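 ELISA readout of MCP-1 at 24 hours in IMphg co-cultures of venular endothelial cells and macrophages, normalised to DMSO; parallel cultures stained with sulforhodamine B for overt cytotoxicity.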

[3] = read-out: Interleukin-8 (IL8), CXCL8 (gene 3576); assay: BSK_KF3CT_IL8: BioMAP Diversity Plus: KF3CT Assay for Interleukin-8 (IL8) Biomarker Activity (AID 2284254); conditions: primary human keratinocytes with fibroblasts
Summary of the method: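 Using parallel SRB-stained cultures to flag overt toxicity, the study quantified IL-8 by ELISA in human keratinocyte–foreskin fibroblast co-cultures 24 h after dosing, with DMSO as negative control and baseline.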

[4] = read-out: Macrophage Inflammatory Protein-1 Alpha (MIP1a), CCL3 (gene 6348); assay: BSK_IMphg_MIP1a: BioMAP Diversity Plus: IMphg Assay for Macrophage Inflammatory Protein-1 Alpha (MIP1a) Biomarker Activity (AID 2284255); conditions: primary human endothelial cells with macrophages
Summary of the method: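 MIP-1a protein levels were quantified by ELISA after 24 h treatment of human endothelial cell–macrophage co-cultures, compared with DMSO. Parallel cultures were fixed with TCA and stained with 0.1% SRB to gauge overt cytotoxicity.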

[5] = read-out: CD69, CD69 (gene 969); assay: BSK_IMphg_CD69: BioMAP Diversity Plus: IMphg Assay for CD69 Biomarker Activity (AID 2284257); conditions: primary human endothelial cells with macrophages
Summary of the method: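 Readout is ELISA for CD69 in primary human venular endothelial cell/macrophage co-culture, taken at 24 h post-dosing. SRB staining of parallel cultures gauged overt cytotoxicity; signal increase versus DMSO defined activity.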

[6] = read-out: Eotaxin 3, CCL26 (gene 10344); assay: BSK_BF4T_Eotaxin3: BioMAP Diversity Plus: BF4T Assay for Eotaxin 3 Biomarker Activity (AID 2284258); conditions: primary human bronchial epithelial cells with fibroblasts
Summary of the method: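 ELISA measurement of Eotaxin-3 after 24 h chemical exposure in a bronchial epithelial/dermal fibroblast co-culture, with DMSO as baseline. Parallel SRB staining (0.1% SRB after 10% TCA fixation, 560 nm) flagged overt cytotoxicity.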

[7] = read-out: Monocyte Chemoattractant Protein-1 (MCP1), CCL2 (gene 6347); assay: BSK_BF4T_MCP1: BioMAP Diversity Plus: BF4T Assay for Monocyte Chemoattractant Protein-1 (MCP1) Biomarker Activity (AID 2284259); conditions: primary human bronchial epithelial cells with fibroblasts
Summary of the method: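 MCP-1 ELISA readout taken 24 h after dosing in the BF4T system (bronchial epithelial cells plus dermal fibroblasts). Parallel SRB total-protein staining flagged cytotoxicity; DMSO served as baseline, positive fitting direction.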

[8] = read-out: Intercellular Adhesion Molecule 1 (ICAM1), ICAM1 (gene 3383); assay: BSK_BF4T_ICAM1: BioMAP Diversity Plus: BF4T Assay for Intercellular Adhesion Molecule 1 (ICAM1) Biomarker Activity (AID 2284260); conditions: primary human bronchial epithelial cells with fibroblasts
Summary of the method: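 ICAM-1 levels measured by ELISA after 24 h chemical treatment of bronchial epithelial cell/dermal fibroblast co-cultures, read against DMSO baseline. Overt cytotoxicity checked in parallel cultures by sulforhodamine B staining.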

[9] = read-out: CD90, THY1 (gene 7070); assay: BSK_BF4T_CD90: BioMAP Diversity Plus: BF4T Assay for CD90 Biomarker Activity (AID 2284262); conditions: primary human bronchial epithelial cells with fibroblasts
Summary of the method: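 CD90 levels by ELISA after 24 h treatment of human bronchial epithelial cell/dermal fibroblast cultures, analysed versus DMSO. Overt cytotoxicity checked in parallel cultures by sulforhodamine B staining.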

[10] = read-out: Interleukin-8 (IL8), CXCL8 (gene 3576); assay: BSK_BF4T_IL8: BioMAP Diversity Plus: BF4T Assay for Interleukin-8 (IL8) Biomarker Activity (AID 2284263); conditions: primary human bronchial epithelial cells with fibroblasts
Summary of the method: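 Human bronchial epithelial cells with dermal fibroblasts co-culture; IL-8 measured by ELISA 24 hours after dosing, fitted vs DMSO. Cytotoxicity tracked in parallel cultures by SRB total-protein staining.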

[11] = read-out: Interleukin-1 alpha (IL1a), IL1A (gene 3552); assay: BSK_BF4T_IL1a: BioMAP Diversity Plus: BF4T Assay for Interleukin-1 alpha (IL1a) Biomarker Activity (AID 2284264); conditions: primary human bronchial epithelial cells with fibroblasts
Summary of the method: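 ELISA read-out of IL-1α from bronchial epithelial cell/dermal fibroblast co-cultures 24 h after compound addition. Increases scored against DMSO negative control. Cytotoxicity monitored by sulforhodamine B staining of parallel cultures.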

[12] = read-out: KRT18 (gene 3875); assay: BSK_BF4T_Keratin818: BioMAP Diversity Plus: BF4T Assay for Keratin 818 Biomarker Activity (AID 2284266); conditions: primary human bronchial epithelial cells with fibroblasts
Summary of the method: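 Keratin 8/18 levels quantified by ELISA after 24 h chemical treatment of bronchial epithelial cell/dermal fibroblast co-cultures, fitted in positive direction relative to DMSO. Parallel SRB staining tracks overt cytotoxicity.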

[13] = read-out: Matrix Metallopeptidase 1 (MMP1), MMP1 (gene 4312); assay: BSK_BF4T_MMP1: BioMAP Diversity Plus: BF4T Assay for Matrix Metallopeptidase 1 (MMP1) Biomarker Activity (AID 2284270); conditions: primary human bronchial epithelial cells with fibroblasts
Summary of the method: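 MMP-1 quantified by ELISA in primary human bronchial epithelial/dermal fibroblast co-cultures, 24 hours post-dosing, with DMSO as baseline; parallel sulforhodamine B staining (560 nm) tracks overt cytotoxicity.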

[14] = read-out: Matrix Metallopeptidase 3 (MMP3), MMP3 (gene 4314); assay: BSK_BF4T_MMP3: BioMAP Diversity Plus: BF4T Assay for Matrix Metallopeptidase 3 (MMP3) Biomarker Activity (AID 2284271); conditions: primary human bronchial epithelial cells with fibroblasts
Summary of the method: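 MMP-3 level read by ELISA after 24 h chemical exposure of bronchial epithelial cell/dermal fibroblast co-cultures, fitted upward relative to DMSO. Parallel cultures stained with 0.1% SRB after TCA fixation gauge overt cytotoxicity.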

O=S(=O)(O)C(F)(F)C(F)(F)C(F)(F)C(F)(F)C(F)(F)C(F)(F)C(F)(F)C(F)(F)F
AC50 [1]: 24.4 µM (active) [middle of 4 runs]
outcome [2]: inactive
outcome [3]: inactive
outcome [4]: inactive
AC50 [5]: 30 µM (active)
outcome [5]: inactive
AC50 [6]: 17.2 µM (active) and 1.82 µM (active)
outcome [6]: inactive
AC50 [7]: 44.6 µM (active)
outcome [7]: inactive
outcome [8]: inactive
outcome [9]: inactive
outcome [10]: inactive
outcome [11]: inactive
outcome [12]: inactive
outcome [13]: inactive
AC50 [14]: 14.7 µM (active)
outcome [14]: inactive

O=C(O)C(F)(F)C(F)(F)C(F)(F)C(F)(F)C(F)(F)C(F)(F)C(F)(F)F
outcome [1]: inactive
outcome [2]: inactive
outcome [3]: inactive
outcome [4]: inactive
outcome [5]: inactive
outcome [6]: inactive
AC50 [7]: 50.1 µM (active)
outcome [7]: inactive
outcome [8]: inactive
outcome [9]: inactive
outcome [10]: inactive
outcome [11]: inactive
outcome [12]: inactive
outcome [13]: inactive
outcome [14]: inactive
